In the library only some 7% were active in any assay of this set; here they are far more common.
HP1b binding inh: inhibitors of HP1-beta chromodomain binding to methylated histone tails; AlphaScreen HP1-beta / biotin-H3K9me3 peptide binding; Potency, µM (highest dose often 114 µM), hits mostly inhibitors; 0.56% of 390,000 active; AID 540317; further: nearly all actives have a fitted effect of over 70% in size
Target sequence (P83916 whole entry, looked up): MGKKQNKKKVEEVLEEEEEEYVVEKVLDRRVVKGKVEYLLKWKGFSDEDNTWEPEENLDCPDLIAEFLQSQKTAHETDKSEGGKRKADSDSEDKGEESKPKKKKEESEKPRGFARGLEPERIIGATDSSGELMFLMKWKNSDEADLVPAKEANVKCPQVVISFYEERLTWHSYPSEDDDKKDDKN
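HP1-beta protein (50 nM final) preincubated 30 min at room temperature with biotinylated H3(1-18)K9me3 peptide (50 nM) in PBS pH 7.4, 0.01% Tween-20, then compound added for 30 min. AlphaScreen streptavidin donor/nickel chelate acceptor beads (10 ug/mL final), 30 min dark, luminescence read.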
JMJD2A Tudor inh: inhibitors of human JMJD2A Tudor domain. O75164. AlphaScreen JMJD2A-Tudor / H3K4me3 peptide binding. Potency, µM (titrated, usually from 114 µM), most hits filed as inhibitors. 4.4% of 390,000 active; further: nearly all actives have a fitted effect of over 50% in size
KAT2A inh: GCN5L2 (KAT2A) acetyltransferase inhibition | Potency, µM (series often up to 58.9 µM), usual class: inhibitors | GCN5L2 HAT assay, ThioGlo1 CoA-SH fluorescence | AID 504327 | 0.21% of 390,000 active | Q92830
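qHTS, 1536-well. 20nM enzyme, pH 7.5 HEPES/EDTA/Tween-20 buffer; 15 min compound preinc., RT. Start: 75uM H3(1-25), 70uM AcCoA, 50uM ThioGlo1. Read Ex340/Em540 at t=0 (autofluorescence flag) and t=20 min.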
BAZ2B block: BAZ2B (human) inhibition. AlphaScreen BAZ2B-H3K14Ac peptide displacement. Potency, µM (doses to about 114 µM), hits mostly inhibitors. 4.4% of 360,000 active. AID 504333; further: nearly all actives have a fitted effect of over 60% in size
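In this displacement format the biotinylated H3(5-23) peptide acetylated at Lys14 serves as ligand at 50 nM, with BAZ2B at 50 nM in PBS pH 7.4 containing 0.01% Tween-20. Donor and acceptor beads are 10 ug/mL final.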
PLK1 PBD inh: PLK1 (human) polo-box domain binding inhibition | Potency, µM, most hits filed as inhibitors | P53350 | 2.8% of 360,000 active | AID 720504 | Plk1 PBD binding of FITC phosphopeptide, fluorescence polarization; further: series mostly up to about 57 µM; nearly all actives have a fitted effect of over 65% in size
PI5P4Ka inh: PI5P4K alpha (human) kinase inhibition; PI5P4Kalpha enzyme, ADP-Glo luminescence, 60 min; hits give low values; max response, %; 1.2% of 330,000 active; AID 652105; active means max response of -50% or lower; inconclusive means between -30% and -50%; inactive means -30% or higher; further: value at the top dose of about 77 µM
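ADP-Glo luminescence end-point read after a 60 min room-temperature kinase reaction of PI5P4Kalpha plus substrate, initiated with ATP at 5 microM final. Buffer: 0.038 M HEPES pH 7.4, EGTA, 0.1% CHAPS, 5% DMSO.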
JMJD2E inh: JMJD2E (human) demethylase inhibition, confirmation; shares compounds with JMJD2A Tudor inh; Recombinant JMJD2E, FDH-coupled NADH fluorescence (FDH is formaldehyde dehydrogenase); Potency, µM (doses to about 56.8 µM), most hits filed as inhibitors; 93% of 140 active
FDH counter: counter-screen for JMJD2E inhibitors: Pseudomonas putida formaldehyde dehydrogenase. AID 2680. 10% of 140 active. Potency, µM (highest dose often 56.7 µM), hits mostly inhibitors. shares compounds with JMJD2A Tudor inh. FDH enzyme assay, NADH fluorescence kinetic
G9a confirm: inhibits human G9a histone lysine methyltransferase, hit confirmation | shares compounds with JMJD2A Tudor inh | G9a H3K9 monomethylation, AlphaScreen, 2 h | Potency, µM, most hits filed as inhibitors | 89% of 370 active | AID 588344; further: nearly all actives have a fitted effect of over 65% in size
Target sequence (Q96KQ7 913-1193 limits assumed): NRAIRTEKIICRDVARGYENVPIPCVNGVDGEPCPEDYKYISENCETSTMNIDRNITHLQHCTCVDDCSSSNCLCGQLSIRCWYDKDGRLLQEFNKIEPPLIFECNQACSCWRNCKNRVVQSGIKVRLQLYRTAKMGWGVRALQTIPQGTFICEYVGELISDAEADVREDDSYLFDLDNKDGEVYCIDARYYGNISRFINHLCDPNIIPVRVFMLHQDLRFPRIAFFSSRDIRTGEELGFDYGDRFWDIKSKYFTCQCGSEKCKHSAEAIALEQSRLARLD
RGS4 confirm: confirmation of human RGS4 inhibitors; shares compounds with JMJD2A Tudor inh; RGS4 GAP activity, Transcreener GDP fluorescence polarization; Potency, µM, actives largely listed as inhibitors; 80% of 25 active; AID 602388
Target sequence (P49798 whole entry, looked up): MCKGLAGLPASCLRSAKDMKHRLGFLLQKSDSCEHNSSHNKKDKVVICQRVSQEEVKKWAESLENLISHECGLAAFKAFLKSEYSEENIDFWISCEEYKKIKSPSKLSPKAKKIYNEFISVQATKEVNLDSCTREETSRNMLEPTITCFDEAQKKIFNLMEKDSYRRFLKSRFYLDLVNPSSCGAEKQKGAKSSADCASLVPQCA
ADP-Glo interf: interferes with ADP-Glo detection without enzyme present. shares compounds with PI5P4Ka inh. ADP-Glo detection counter-screen, luciferase luminescence, no enzyme. Potency, µM (series often up to 76.9 µM), actives largely listed as inhibitors. 1,100 tested, under 10 active. AID 743285
TbPYK inh: confirmation of Trypanosoma brucei pyruvate kinase inhibitors. shares compounds with PLK1 PBD inh. recombinant TbPYK, Kinase-Glo ATP luminescence. Potency, µM (top dose mostly 76.9 µM), actives largely listed as inhibitors. 67% of 890 active; further: nearly all actives have a fitted effect of over 70% in size
TbPYK orthogonal: TbPYK inhibition, orthogonal confirmation; shares compounds with PLK1 PBD inh; recombinant TbPYK, ADP-Glo luminescence, 60 min; Potency, µM (series often up to 76.9 µM), usual class: inhibitors; 62% of 890 active; AID 720584; further: nearly all actives have a fitted effect of over 75% in size
Large screens that a line does not name were inactive (follow-up assays come after a bar, where shown). Unless noted, the call rests on the fitted dose curve; in most records, active means well fitted curve in the direction sought with a large enough effect; inconclusive means small, poorly fitted or top-dose-only effect, or another doubt; inactive means no such curve, though single readings can be large; an effect the other way counts as inactive or inconclusive.

CCOC(=O)CNC(=O)CSc1nnc(-c2ccccc2)n1Cc1ccco1	JMJD2A Tudor inh 45µM | G9a confirm 4.5 | TbPYK inh 2.2µM | TbPYK orthogonal 1.4µM
CC(=O)NC(c1ccc(C)cc1)c1cc([N+](=O)[O-])c2cccnc2c1O (centres undefined)	JMJD2A Tudor inh 14µM, BAZ2B block 4.5µM, PI5P4Ka inh -59 | ADP-Glo interf inactive
COc1cc(/C=N/NC(=S)NC2CC3C=CC2C3)cc(OC)c1OC (centres undefined)	BAZ2B block inconclusive
COc1ccc(C(CC(=O)N2CCCCC2)c2c(OC)cc(OC)c3c(-c4ccccc4)cc(=O)oc23)cc1 (centres undefined)	JMJD2A Tudor inh 50µM, BAZ2B block 45µM, PLK1 PBD inh inconclusive, PI5P4Ka inh -81 | ADP-Glo interf inactive
Cc1ccnc(NC(=S)N2CCN(c3cccc(C(F)(F)F)c3)CC2)c1	JMJD2A Tudor inh 1µM, BAZ2B block 20µM, PI5P4Ka inh inconclusive | G9a confirm 0.28 | TbPYK inh 2.2µM | TbPYK orthogonal 2.8µM
CCN(CC)CCOC(=O)c1ccc(NC(=O)c2cn(-c3ccccc3)nc2-c2cccs2)cc1	none | RGS4 confirm 21
COc1ccc(NC(=O)c2cccc(N3C(=O)C4C5C=CC(C5)C4C3=O)c2)c(OC)c1 (centres undefined)	none
N#Cc1ccccc1S(=O)(=O)N1CCN(C(=O)C2COc3ccccc3O2)CC1 (centres undefined)	HP1b binding inh inconclusive, JMJD2A Tudor inh inconclusive, BAZ2B block inconclusive, PI5P4Ka inh -52 | ADP-Glo interf inactive
CN(C)c1ccc(CNC(=O)c2cccc(NC(=O)N3CCSc4ncccc43)c2)cc1	JMJD2A Tudor inh inconclusive, BAZ2B block inconclusive (no result: PLK1 PBD inh, PI5P4Ka inh) | G9a confirm 18
C[C@@](N)(C(=O)O)c1ccc(C(=O)O)cc1	none (no result: HP1b binding inh, JMJD2A Tudor inh, BAZ2B block, PLK1 PBD inh, PI5P4Ka inh)
COc1ccccc1CN(C)C(=O)c1cc(-c2cccs2)nc2ccccc12	none
CCOC(=O)c1nn(-c2ccc(OC)cc2)c(=O)c2c(N)scc12	JMJD2A Tudor inh inconclusive, KAT2A inh inconclusive, BAZ2B block 50µM, PLK1 PBD inh inconclusive (no result: PI5P4Ka inh) | G9a confirm 4
Cc1cccc(N(C(=O)CNC(=O)c2ccco2)C(C(=O)NC2CCCC2)c2ccncc2)c1 (centres undefined)	none
S=C(Nc1ccccn1)NC1CCCC1	none | G9a confirm 3.2
NC(=O)c1c(NC(=O)CN2CCCC2)sc2c1CCCC2	JMJD2A Tudor inh 18µM, PLK1 PBD inh 3µM, PI5P4Ka inh -53 | ADP-Glo interf inactive
CC(=O)c1ccc(NC(=S)NCCc2ccc(S(N)(=O)=O)cc2)cc1	none
O=C1NC[C@H](CCCCN2C[C@H](Cc3ccc(O)cc3)N(Cc3ccccc3)C(=O)C2=O)N(Cc2ccccc2)C1=O	none (no result: HP1b binding inh, JMJD2A Tudor inh, KAT2A inh, BAZ2B block)
CC[C@@H](C)[C@H](NC(=O)OCc1ccccc1)c1nnc([C@@H](NC(=O)OCc2ccccc2)[C@@H](C)CC)o1	none
O=C(CCN=C1NS(=O)(=O)c2ccccc21)OCc1ccccc1	none
Cc1csc(NC(=O)CSc2nc3sc(C)c(C)c3c(=O)[nH]2)n1	HP1b binding inh inconclusive, BAZ2B block inconclusive, PLK1 PBD inh 2.4µM, PI5P4Ka inh -57 | G9a confirm 0.89 | ADP-Glo interf inactive
CCOc1ccc(CC(=O)Nc2sc(Cc3ccccc3)cc2C(N)=O)cc1OCC	HP1b binding inh inconclusive, JMJD2A Tudor inh inconclusive, PLK1 PBD inh 17µM (no result: PI5P4Ka inh) | G9a confirm 6.3
CSc1ccc(S(=O)(=O)N2c3ccccc3CC2C)cc1 (centres undefined)	none
O=C(NCC(c1cccs1)N1CCOCC1)C1CCN(S(=O)(=O)c2ccccc2C(F)(F)F)CC1 (centres undefined)	none
O=C(CN1C(=O)c2ccccc2C1=O)OCC(=O)c1ccc(F)cc1	none
CS(=O)(=O)c1ccc(Cl)c(NC(=O)C2CCCCN2S(=O)(=O)c2ccccc2)c1 (centres undefined)	none
COc1ccc(C(=O)c2sc(Nc3cccc(OC)c3)c(C(=O)Nc3cccc(C)c3C)c2N)cc1	JMJD2A Tudor inh inconclusive | G9a confirm 4.5
O=C(Nc1sc2c(c1C(=O)O)CCC2)c1ccccc1Cl	JMJD2A Tudor inh inconclusive, PI5P4Ka inh -59 | ADP-Glo interf inactive
CNC(=O)NC(=O)CSc1ccc(S(=O)(=O)N2CCOCC2)cn1	none | G9a confirm 5
COc1ccc(Br)cc1[C@@H]1Nc2ccc(C(=O)O)cc2[C@@H]2C=CC[C@@H]21	BAZ2B block inconclusive (no result: PLK1 PBD inh, PI5P4Ka inh)
O=C(NC(c1ccc(Cl)cc1)c1cc(Cl)c2cccnc2c1O)c1cccnc1 (centres undefined)	PI5P4Ka inh -63 | ADP-Glo interf inactive
O=C(CSc1cn[nH]n1)Nc1cccc(C(=O)O)c1	HP1b binding inh 18µM, JMJD2A Tudor inh 8.9µM, KAT2A inh inconclusive, PLK1 PBD inh 4.2µM, PI5P4Ka inh -64 | G9a confirm 1.3 | TbPYK inh 14µM | TbPYK orthogonal 35µM
CN1/C(=C/C(=O)c2cccs2)Sc2ccccc21	none (no result: HP1b binding inh, JMJD2A Tudor inh, PLK1 PBD inh, PI5P4Ka inh)
CCc1cc(=O)oc2c(CN3CCN(C)CC3)c(O)c(Cl)cc12	none (no result: PI5P4Ka inh)
O=C(CSc1cccc2cccnc12)N1CCCC1	HP1b binding inh inconclusive, JMJD2A Tudor inh inconclusive, PLK1 PBD inh 3µM, PI5P4Ka inh inconclusive | JMJD2E inh 32µM | FDH counter 11µM | TbPYK inh inconclusive | TbPYK orthogonal inconclusive
CC(Sc1nnc(C(F)(F)F)n1C)C(=O)Nc1ccc(N2CCOCC2)cc1 (centres undefined)	none (no result: BAZ2B block)

Screening results: PubChem, National Center for Advancing Translational Sciences (NCATS)
